Sampled rows, rich in hits. Any-hit rate of the full collection: about 10%.
hNpr1 antagonist – human Npr1 receptor antagonism; 76,000 tested, 1.6% active; HEK293 hNpr1 GloSensor cGMP, ANP-stimulated luminescence; Potency, µM (highest dose often 46.3 µM), for inactives: at the top dose activity change, negative = inhibition, hits mostly inhibitors; P16066; calls by dose curve; further: nearly all actives have a fitted effect of over 60% in size
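Compound pre-incubated 30 min at room temperature on GloSensor-loaded HEK293 cells stably carrying hNpr1 and the pGS-40F cGMP biosensor. Stimulation uses hNppA at 0.1 nM final; luminescence is taken at baseline and 20 min post-agonist.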
3T3 cytotox – NIH 3T3 cell cytotoxicity; NIH 3T3 viability, CellTiter-Glo ATP luminescence, 48-72 h; Potency, µM (highest dose often 96.7 µM), inactives show at the top dose activity change, negative = cytotoxicity, usual class: inhibitors; 94,000 tested, 4.3% active; further: nearly all actives have a fitted effect of over 55% in size
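Cytotoxicity is measured as loss of cellular ATP: NIH 3T3 cells (400/well) are exposed to compound for 48 or 72 hr at 37 °C, then CellTiter-Glo luminescence is imaged after 10 min at room temperature.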
GPT2 inhibitor – inhibitors of human GPT2 alanine aminotransferase; Q8TD30; 100,000 tested, 0.25% active; Potency, µM (doses to about 57.7 µM), without a hit: top-dose activity change, negative = inhibition, actives largely listed as inhibitors; AID 1671188; Recombinant GPT2, coupled pyruvate oxidase/HRP Amplex Red fluorescence; further: nearly all actives have a fitted effect of over 60% in size
Target sequence (Q8TD30 whole entry, looked up): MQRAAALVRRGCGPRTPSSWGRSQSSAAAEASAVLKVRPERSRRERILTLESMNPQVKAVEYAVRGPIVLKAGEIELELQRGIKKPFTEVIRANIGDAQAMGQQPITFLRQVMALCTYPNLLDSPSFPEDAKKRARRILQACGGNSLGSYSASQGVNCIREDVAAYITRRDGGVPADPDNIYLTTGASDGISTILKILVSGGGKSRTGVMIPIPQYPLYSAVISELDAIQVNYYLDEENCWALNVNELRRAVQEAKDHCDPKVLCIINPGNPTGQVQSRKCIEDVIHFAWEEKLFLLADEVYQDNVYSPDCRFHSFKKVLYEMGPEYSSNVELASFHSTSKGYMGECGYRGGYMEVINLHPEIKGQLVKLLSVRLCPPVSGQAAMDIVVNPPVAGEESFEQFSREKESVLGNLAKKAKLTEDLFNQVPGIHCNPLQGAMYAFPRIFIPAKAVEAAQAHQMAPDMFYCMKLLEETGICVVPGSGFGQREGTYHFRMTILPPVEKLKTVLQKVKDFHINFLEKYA
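Fluorescence read-out: pyruvate from GPT2 turnover coupled to pyruvate oxidase, HRP and Amplex Red (0.2mM ThPP, 0.2U/mL PO and HRP, 50uM Amplex final). Substrates 250uM a-KG, 2mM L-alanine; enzyme 10ng/uL; 30 min RT.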
FLuc inh – Photinus pyralis luciferase inhibition | P08659 | purified P. pyralis luciferase, luminescence, biochemical | AID 1347043 | Potency, µM (doses to about 115 µM), most hits filed as inhibitors | 76,000 tested, 2.5% active; further: nearly all actives have a fitted effect of over 65% in size
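Cell-free enzyme assay, 10nM P. pyralis luciferase, luciferin and ATP each at 10uM. Inhibition profiled over a 6-point titration, read as luminescence.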
HEK cytotox – HEK 293 cell cytotoxicity; Potency, µM (top dose mostly 115 µM), for the others: at the highest dose activity change, negative = cytotoxicity, hits mostly inhibitors; HEK 293 viability, ATP luminescence (CellTiter-Glo), 48-72 h; 94,000 tested, 6.6% active; further: nearly all actives have a fitted effect of over 60% in size
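Cells seeded first (HEK 293, 250 cells/well), then compound added by pintool. Incubation ran 48 or 72 hr at 37 degree Celsius. CellTiter-Glo was added and luminescence imaged after 10 min at room temperature.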
* hit, by the source's call; i = inactive; ? = inconclusive; / = no result shown; ! = a repeat was not active; [ ] = another dose, or the depositor's remark. Unless noted, the call rests on the fitted dose curve; in most records, active means well fitted curve in the direction sought with a large enough effect; inconclusive means small, poorly fitted or top-dose-only effect, or another doubt; inactive means no such curve, though single readings can be large; an effect the other way counts as inactive or inconclusive. On the % scale 0 is the no-effect control and ±100 the full control effect; potency means the concentration at half of the fitted maximal effect.

SMILES	hNpr1 antagonist	3T3 cytotox	GPT2 inhibitor	FLuc inh	HEK cytotox
O=C(NCc1cccc(C(F)(F)F)c1)c1ccc2nnc(-c3ccoc3)n2c1	/	?	i	/	?
c1cncc(Nc2cc3c(cn2)CN(CC2CCCCC2)CCN3)c1	6%[70.6 µM]	?	-3%[88.5 µM]	?	?
CCC(=O)N1CCN(c2nc3c(s2)CC(C(=O)Nc2cccc(C)c2C)CC3)CC1 (centres undefined)	-20%	?	i	i	40µM*
C[C@@]12C[C@@]3(O)O[C@@H](O1)[C@]1(COC(=O)c4ccccc4)[C@@H]3C[C@@]12O[C@@H]1O[C@H](CO)[C@@H](O)[C@H](O)[C@@H]1O	/	/	i	/	/
Cc1ccc(-c2nnc(C3CN(C(=O)Cc4c(C)noc4C)CC34CCOCC4)o2)cc1 (centres undefined)	-2%	-28%	0%	i	-25%
O=C(C1CCCC1)N1CC2(CCN(Cc3cccnc3)CC2)Cc2ccccc21	/	?	-30%	/	?
Cn1ncc2c(C(=O)NCCc3ccc(Cl)cc3)cc(C(C)(C)C)nc21	/	?	-10%[88.5 µM]	/	40µM*!
CC(C)NC(=O)N1CCCC(c2noc(COc3ccccc3)n2)C1 (centres undefined)	-1%	-16%	i	i	-8%
O=C(Nc1cccnc1)c1nc2c(o1)CCN(Cc1ccc3[nH]ccc3c1)CC2	-15%[70.6 µM]	?	1%[88.5 µM]	35µM*	100µM*
COc1ccc(C(=O)NC[C@@H]2C=C(C)[C@H](Cc3nc4ccncc4[nH]3)C[C@H]2C(C)C)cc1	-27%[70.6 µM]	?	3%[88.5 µM]	i	89µM*
O=C(c1ccccc1Cl)N1CCN(c2nccc(Nc3ccccc3Cl)n2)CC1	/	?	4%	/	45µM*
Cn1cccc1CN1CCC2(CC1)CC(=O)N(c1ccccc1)c1ccccc1O2	-23%	40µM*	i	i	22µM*
COC(=O)Nc1nc2ccc(C(=O)c3ccccc3)cc2[nH]1	/	/	2%	/	/
COc1ccc(-c2cc(N3CCCC(NC(=O)c4ccc(C)nc4)C3)n[nH]2)cc1 (centres undefined)	-24%	?	?	35µM*	-63%
Cc1noc(C)c1-c1cc2c(cc(-c3ccccc3)n2C)c(-c2ccnn2C)n1	-19%[70.6 µM]	?	-6%[88.5 µM]	i	35µM*
CC(C)NC(=O)NC[C@H]1O[C@H](Cc2cc(COc3ccccc3)on2)CC[C@@H]1O	-7%[70.6 µM]	-26%[174 µM]	i	i	-9%[172 µM]
CN1CC2(CCN(C(=O)CCCc3ccccc3)CC2)CC1C(=O)N1CCOCC1 (centres undefined)	4%	-2%	-10%	i	?
O=C(NCC1CCCO1)c1ccc2oc(-c3ccc(C(F)(F)F)cc3)nc2c1 (centres undefined)	?	-20%	?	i	18µM*
Cc1nn(-c2ccc(F)cc2)c(Oc2ccccc2)c1CCC(=O)NCC1CC1	?	?	?	i	?
CN1CCC(NC(=O)C2(C)CCc3cnc(Nc4ccccc4)nc32)CC1 (centres undefined)	-3%[70.6 µM]	?	0%[88.5 µM]	i	?
COc1cccc(-c2cc(C3CCN(C(=O)Nc4cc(Cl)ccc4C)CC3)[nH]n2)c1	-23%	?	-2%	?	45µM*
O=C(NCC1CCCO1)c1noc(-c2ccc[nH]c2=O)n1 (centres undefined)	0%	i	i	i	-8%
COc1ccc(CNc2ncnc3c2CN(c2ccccc2C)C(=O)CN3C)cc1	14%	-12%	?	i	1%
O=C(Nc1cccc(C(F)(F)F)c1)N1CCC(N2CC3CC(C2)[C@H]2CCCC(=O)N2C3)CC1 (some centres undefined)	-2%	-2%	-5%	i	0%

High-throughput results from PubChem.
